Assay [1] is described as follows: Nuclear factor erythroid 2-related factor 2/antioxidant responsive element (Nrf2/ARE) small molecule agonists: qHTS cell viability counter screen in human keratinocytes (AID 1919968; active means well fitted curve in the direction sought with a large enough effect in the repeat runs; an effect the other way counts as inactive or inconclusive; further: nearly all actives have a fitted effect of over 55% in size; further: potency means the concentration at half of the fitted maximal effect). Summed up:
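Fluorescence read-out from CellTiter-Fluor after 1 h at 37 C. Wells held HaCaT-derived ARE-luciferase reporter cells (1,500/well) treated 23 h with DMSO-dissolved compounds. Run in the same wells as the luciferase agonist read.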
In general terms: Quantitative high-throughput screening tests each substance at several concentrations.

Assay [2] can be described thus: Nuclear factor erythroid 2-related factor 2/antioxidant responsive element (Nrf2/ARE) small molecule agonists: luciferase reporter gene qHTS assay in human keratinocytes (AID 1919969). Further: nearly all actives have a fitted effect of over 35% in size. Further: potency means the concentration at half of the fitted maximal effect. A general note: A reporter such as luciferase makes a cellular process visible.
Assay [3] addresses Gonadotropin-releasing hormone receptor (Homo sapiens) (UniProt P30968). Briefly: Human gonadotropin-releasing hormone receptor (GnRHR) small molecule agonists, calcium flux assay in GnRHR-HEK293 cells (AID 1920063). Further: nearly all actives have a fitted effect of over 35% in size. A digest of the protocol: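 Calcium-dye fluorescence, Ex/Em=480/540, recorded every 1 sec over 3 min after compound addition to GnRHR-HEK293 cells. Cells had been seeded 18 hours earlier and dye-loaded for 1 hour at 37 C. Fifteen concentrations, triplicates.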
On the technique in general: Calcium flux is commonly read through the fluorescence of an indicator in the cells.

The target of assay [4] is KiSS-1 receptor (Homo sapiens) (UniProt Q969F8). Description: Human kisspeptin (KISS1R) small molecule agonists, calcium flux assay in KISS1R-HEK293 cells (AID 1920064; active means well fitted curve in the direction sought with a large enough effect in the repeat runs; an effect the other way counts as inactive or inconclusive). Summed up: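 Calcium flux read-out: kinetic fluorescence at Ex/Em=480/540, 1 s intervals over 3 min, after pin-tool compound addition to dye-loaded KISS1R-HEK293 cells. Fifteen concentrations, triplicates.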

The nature of assay [5]: G protein-coupled receptor (GPCR) small molecule agonists, calcium flux assay: HEK293 wild type cell line counter screen (AID 1920065). A digest of the protocol: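 Agonist mode; 18 h seeding at 37 C, 1 h dye load at 37 C; compounds pinned from DMSO, ATP as positive control; kinetic fluorescence 480/540 nm, 3 min, 1 s reads; 15 concentrations, triplicate.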
Assay [6] in a line: p53 small molecule agonists, cell-based qHTS assay with human liver microsomes (AID 1963577). A digest of the protocol:
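Compounds act here after metabolic activation: human liver microsomes and NADPH, both at 0.5 mg/mL final, were co-added to p53RE-bla cells. Incubation ran 16 h at 37 C, followed by LiveBLAzer detection.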

Assay [7] can be described thus: p53 small molecule agonists, cell-based qHTS assay with rat liver microsomes (AID 1963578). A digest of the protocol: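 Read-out is beta-lactamase reporter fluorescence (LiveBLAzer, 2 h, room temperature, dark) in p53RE-bla cells treated 16 h at 37 C with compound, rat liver microsomes and NADPH, both 0.5 mg/mL final.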
A short description of assay [8]: p53 small molecule agonists, cell-based qHTS assay with human liver microsomes: qHTS cell viability counter screen (AID 1963579). Further: nearly all actives have a fitted effect of over 45% in size. Summed up:
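Cells carrying the p53 response-element beta-lactamase reporter are treated for 16 h at 37 C with test compounds in the presence of human liver microsomes and NADPH (both 0.5 mg/mL final); ATP-based CellTiter-Glo luminescence then reports viability.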

Assay [9] is described as follows: p53 small molecule agonists, cell-based qHTS assay with rat liver microsomes: qHTS cell viability counter screen (AID 1963580). Further: nearly all actives have a fitted effect of over 45% in size. A digest of the protocol: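 Counter screen for cytotoxicity under metabolic activation: rat liver microsomes and NADPH, 0.5 mg/mL final each, added with compounds to p53RE-bla HCT-116 cells; 16 h at 37 C, then ATP luminescence read.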
A short description of assay [10]: p53 small molecule agonists, cell-based qHTS assay: qHTS cell viability counter screen (AID 1963581). Further: nearly all actives have a fitted effect of over 45% in size. Summed up:
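Cytotoxicity read-out: ATP-based luminescence (CellTiter-Glo, 30 min RT) measured in the same wells as the p53 reporter assay, HCT-116 p53RE-bla cells, 16 h compound exposure at 37 C.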

The target in assay [11] is 5-hydroxytryptamine receptor 2A (Homo sapiens) (UniProt P28223). Description: 5-hydroxytryptamine receptor 2A (HTR2A) small molecule agonists, cell-based qHTS assay (AID 1963587). Further: nearly all actives have a fitted effect of over 30% in size. Summed up:
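HTR2A-CHO cells, plated 18 h at 37 C/5% CO2, dye-loaded 1 h at 37 C; compounds in DMSO added by pin tool (agonist mode). Intracellular calcium flux read as kinetic fluorescence on FDSS over 2 min at 1 s intervals.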

Assay [12] addresses Muscarinic acetylcholine receptor M1 (Homo sapiens) (UniProt P11229). Briefly: Cholinergic receptor muscarinic 1 (CHRM1) small molecule agonists, cell-based qHTS assay (AID 1963589). Further: nearly all actives have a fitted effect of over 35% in size. A digest of the protocol: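 Calcium flux read-out: kinetic fluorescence at 1 sec intervals after pin-tool compound addition to dye-loaded CHRM1-CHO cells (human M1). Agonist mode; 15 concentrations tested in triplicate independent runs.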

Assay [13] addresses Beta-2 adrenergic receptor (Homo sapiens) (UniProt P07550). Description: Adrenergic beta2 receptor (ADRB2) small molecule antagonists, cell-based qHTS assay (AID 1963592). Further: series mostly up to about 92 µM; nearly all actives have a fitted effect of over 50% in size. A digest of the protocol: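 Assay format: CHO-ADRB2 cells, 18-20hr seeding at 37C/5% CO2, then compound plus 1nM isoproterenol agonist mix for 0.5hr RT. Homogeneous time-resolved fluorescence cAMP detection after 1hr, expressed as 665/615 nm ratio.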

In assay [14] the target is D(2) dopamine receptor (Homo sapiens) (UniProt P14416). Briefly: Dopamine D2 receptor (DRD2) small molecule agonists, cell-based qHTS assay (AID 1963594). Further: nearly all actives have a fitted effect of over 35% in size. Summed up: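 HEK293 cells stably expressing DRD2 were cultured 24 h at 37 C, then given Ro20-1724 (0.1 mM final) and compounds for 10 min at room temperature. NKH477 (200nM) was then added for 30 min. cAMP was read by HTRF.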

A short description of assay [15]: cAMP Responsive Elements (CRE) small molecule agonists, cell-based qHTS assay (AID 1963590). Summed up:
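Beta-lactamase reporter readout: LiveBLAzer B/G FRET substrate, 2 h at room temperature, added after 3 h compound treatment of CRE-bla HEK 293T cells at 37 C/5% CO2.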

For assay [16], the target named is D(2) dopamine receptor (Homo sapiens) (UniProt P14416). Description: Dopamine D2 receptor (DRD2) small molecule antagonists, cell-based qHTS assay (AID 1963595; active means well fitted inhibition curve with a large enough effect in the signal ratio in the repeat runs, with a control signal flat; the % refers to the signal ratio). Summed up: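 HEK293 cells stably expressing DRD2 were preincubated with 0.1 mM Ro20-1724, then with compound for 10 min at room temperature. Cells were stimulated with 200 nM NKH477 plus 12 nM quinpirole for 30 min, and cAMP was read by HTRF.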

The nature of assay [17]: p53 small molecule agonists, cell-based qHTS assay (AID 1963582; active means well fitted activation curve with a large enough effect in the signal ratio in the repeat runs, not every such curve was filed as active; the % refers to the signal ratio). A digest of the protocol: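 Fluorescence intensity read-out of a beta-lactamase reporter under a p53 response element. Cells were exposed to DMSO-dissolved compounds for 16 h at 37 C, then developed with FRET substrate for 2 h at RT.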
The target of assay [18] is 5-hydroxytryptamine receptor 2A (Homo sapiens) (UniProt P28223). Briefly: 5-hydroxytryptamine receptor 2A (HTR2A) small molecule antagonists, cell-based qHTS assay (AID 1963586). Further: nearly all actives have a fitted effect of over 45% in size. A digest of the protocol:
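CHO cells stably expressing human HTR2A were plated for 18 h at 37 C, then loaded with calcium dye for 1 h. Compounds were preincubated 5 min at room temperature before DOI (4 nM solution) was added. Kinetic fluorescence was read for 3 min.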

The target of assay [19] is Muscarinic acetylcholine receptor M1 (Homo sapiens) (UniProt P11229). Description: Cholinergic receptor muscarinic 1 (CHRM1) small molecule antagonists, cell-based qHTS assay (AID 1963588). Further: nearly all actives have a fitted effect of over 40% in size. A digest of the protocol:
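Compounds were tested at 15 concentrations in three independent runs. Dye-loaded CHRM1-CHO cells were exposed 5 min at room temperature before stimulation by acetylcholine added at 50nM. Intracellular calcium was read kinetically on FDSS for 3 min.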

Assay [20] in a line: cAMP Responsive Elements (CRE) small molecule antagonists, cell-based qHTS assay (AID 1963591; active means well fitted inhibition curve with a large enough effect in the signal ratio in the repeat runs, not every such curve was filed as active; the % refers to the signal ratio). A digest of the protocol: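 HEK293T CRE-bla; 18 h preincubation; compound pin-transfer; NKH477 0.25 uM final, 3 h, 37 C; LiveBLAzer FRET substrate 2 h RT.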

Values without a mark were called inactive. Inconclusive results are not listed. Active and inactive are the calls of the source. Unless noted, the call rests on the fitted dose curve.

Chain of 5-hydroxytryptamine receptor 2A (Homo sapiens) (P28223 whole entry, looked up): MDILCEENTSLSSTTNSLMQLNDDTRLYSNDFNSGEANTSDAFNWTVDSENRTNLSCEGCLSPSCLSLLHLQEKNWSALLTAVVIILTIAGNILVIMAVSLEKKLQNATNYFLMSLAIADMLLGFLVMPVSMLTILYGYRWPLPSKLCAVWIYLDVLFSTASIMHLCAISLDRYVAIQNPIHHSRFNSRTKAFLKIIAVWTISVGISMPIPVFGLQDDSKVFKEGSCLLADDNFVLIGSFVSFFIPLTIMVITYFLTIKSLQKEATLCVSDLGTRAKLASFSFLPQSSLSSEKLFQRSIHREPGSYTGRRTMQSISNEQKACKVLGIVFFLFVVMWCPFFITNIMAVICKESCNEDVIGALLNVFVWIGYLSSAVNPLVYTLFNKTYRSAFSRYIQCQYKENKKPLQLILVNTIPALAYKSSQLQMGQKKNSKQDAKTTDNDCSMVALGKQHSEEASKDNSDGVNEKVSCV
Chain of Gonadotropin-releasing hormone receptor (Homo sapiens) (P30968 whole entry, looked up): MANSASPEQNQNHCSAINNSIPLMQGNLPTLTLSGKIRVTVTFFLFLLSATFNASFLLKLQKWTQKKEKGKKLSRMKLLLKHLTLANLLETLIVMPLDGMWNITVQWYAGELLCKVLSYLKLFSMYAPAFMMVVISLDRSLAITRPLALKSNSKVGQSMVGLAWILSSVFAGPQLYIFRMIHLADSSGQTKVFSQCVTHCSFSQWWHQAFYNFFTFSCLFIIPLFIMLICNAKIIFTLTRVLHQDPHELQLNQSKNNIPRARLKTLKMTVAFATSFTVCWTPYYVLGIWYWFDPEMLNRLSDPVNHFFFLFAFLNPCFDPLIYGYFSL
Chain of KiSS-1 receptor (Homo sapiens) (Q969F8 whole entry, looked up): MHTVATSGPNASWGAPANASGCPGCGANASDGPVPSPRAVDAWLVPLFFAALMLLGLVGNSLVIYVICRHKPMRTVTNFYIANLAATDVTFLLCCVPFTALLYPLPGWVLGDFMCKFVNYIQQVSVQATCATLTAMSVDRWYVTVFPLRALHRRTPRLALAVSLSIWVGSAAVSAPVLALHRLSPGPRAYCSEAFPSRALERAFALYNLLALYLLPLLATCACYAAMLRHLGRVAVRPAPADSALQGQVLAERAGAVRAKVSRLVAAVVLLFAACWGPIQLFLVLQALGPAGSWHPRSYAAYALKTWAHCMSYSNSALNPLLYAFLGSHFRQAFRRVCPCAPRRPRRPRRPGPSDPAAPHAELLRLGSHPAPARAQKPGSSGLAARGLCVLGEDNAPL
Chain of D(2) dopamine receptor (Homo sapiens) (P14416 whole entry, looked up): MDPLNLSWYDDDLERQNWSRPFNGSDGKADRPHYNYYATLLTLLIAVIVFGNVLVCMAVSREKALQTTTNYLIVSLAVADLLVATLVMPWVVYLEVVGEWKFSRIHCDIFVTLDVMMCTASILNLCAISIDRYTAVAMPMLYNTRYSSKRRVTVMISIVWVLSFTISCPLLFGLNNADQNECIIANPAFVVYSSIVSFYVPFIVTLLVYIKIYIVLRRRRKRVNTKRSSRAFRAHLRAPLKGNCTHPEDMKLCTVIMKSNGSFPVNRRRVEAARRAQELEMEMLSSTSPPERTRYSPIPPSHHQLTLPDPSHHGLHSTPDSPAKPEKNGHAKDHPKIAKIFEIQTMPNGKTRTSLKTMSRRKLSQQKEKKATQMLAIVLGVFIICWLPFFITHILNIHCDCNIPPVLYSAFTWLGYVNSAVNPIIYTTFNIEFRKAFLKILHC
Chain of Muscarinic acetylcholine receptor M1 (Homo sapiens) (P11229 whole entry, looked up): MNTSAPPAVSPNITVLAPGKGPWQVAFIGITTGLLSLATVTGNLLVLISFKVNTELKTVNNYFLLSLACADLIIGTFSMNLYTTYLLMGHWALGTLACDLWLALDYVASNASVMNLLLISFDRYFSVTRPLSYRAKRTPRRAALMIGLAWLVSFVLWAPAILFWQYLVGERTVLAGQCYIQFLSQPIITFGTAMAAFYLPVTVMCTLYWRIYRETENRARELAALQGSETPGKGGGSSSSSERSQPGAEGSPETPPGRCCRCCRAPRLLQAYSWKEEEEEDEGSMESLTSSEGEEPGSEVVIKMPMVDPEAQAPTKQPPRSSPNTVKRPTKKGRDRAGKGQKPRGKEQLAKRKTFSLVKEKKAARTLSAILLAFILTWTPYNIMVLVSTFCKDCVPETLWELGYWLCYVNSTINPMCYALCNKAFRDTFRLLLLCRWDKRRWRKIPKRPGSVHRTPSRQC
Chain of Beta-2 adrenergic receptor (Homo sapiens) (P07550 whole entry, looked up): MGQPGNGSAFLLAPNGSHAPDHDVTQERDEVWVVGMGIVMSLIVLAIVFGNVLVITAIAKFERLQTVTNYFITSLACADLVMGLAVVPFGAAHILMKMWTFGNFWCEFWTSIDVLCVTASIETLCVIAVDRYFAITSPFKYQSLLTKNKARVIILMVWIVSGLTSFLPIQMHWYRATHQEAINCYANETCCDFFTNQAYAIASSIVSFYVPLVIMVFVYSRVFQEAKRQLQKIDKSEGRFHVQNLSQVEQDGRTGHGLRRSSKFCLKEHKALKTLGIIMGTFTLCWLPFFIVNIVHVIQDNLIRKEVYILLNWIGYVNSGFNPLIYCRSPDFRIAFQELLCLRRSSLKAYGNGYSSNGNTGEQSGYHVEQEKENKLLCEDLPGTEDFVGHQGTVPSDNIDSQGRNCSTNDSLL

As to `CCCN(CCC)C(=O)C(CCC(=O)OCCCN1CCN(CCOC(=O)Cc2c(C)n(C(=O)c3ccc(Cl)cc3)c3ccc(OC)cc23)CC1)NC(=O)c1ccccc1` (configuration not stated), the Potency entry in [1], in assay [2], in assay [3], in [6], in assay [7] and in [8] was “inactive” each time. For the same compound, the Potency entry in [9], in assay [10], in assay [11], in assay [12], in assay [13] and in assay [14] was “inactive” each time. For the same compound, the result in [4] and in assay [5] was inactive.
Take `C#C[C@]1(OC(C)=O)CC[C@H]2[C@@H]3CCC4=C[C@@H](OC(C)=O)CC[C@@H]4[C@H]3CC[C@@]21C`: the Potency result in assay [1], in assay [2], in assay [3], in assay [6], in [7] and in assay [8] was “inactive” each time. For the same compound, the Potency entry in assay [9], in assay [10], in assay [15], in assay [13], in assay [14] and in [16] was “inactive” in each case. Further, the result in assay [4] and in assay [5] was inactive.
In the case of `COc1ccc(CCC(=O)c2c(O)cc(O[C@@H]3O[C@H](CO)[C@@H](O)[C@H](O)[C@H]3O[C@@H]3O[C@@H](C)[C@H](O)[C@@H](O)[C@H]3O)cc2O)cc1O`, the Potency result in assay [1], in assay [2], in [3], in assay [6], in assay [7] and in assay [8] was “inactive” throughout. Moreover, the Potency entry in assay [9], in [17], in assay [18], in assay [11], in [19] and in assay [12] was “inactive” throughout. Besides, the Potency entry in assay [15], in [20], in assay [13], in assay [14] and in [16] was “inactive” in each case. The outcome in [4] and in assay [5] was inactive.
On to `O=C(c1ccccc1)c1ccc2n1CCC2C(=O)O` (configuration not stated), for which the Potency result in assay [1], in assay [2], in assay [3], in assay [6], in assay [7] and in [8] was “inactive” throughout. Also, the Potency result in assay [9], in assay [10], in assay [13] and in assay [16] was “inactive” in each case. The outcome in assay [4] and in [5] was inactive.
As to `Cc1c(N)cccc1Cl`, the Potency entry in assay [1], in [2], in [3], in [6], in [7] and in assay [8] was “inactive” each time. In addition, the Potency entry in assay [9], in assay [17], in [18], in [11], in assay [19] and in assay [12] was “inactive” throughout. Besides, the Potency entry in assay [15], in [20], in assay [13], in [14] and in assay [16] was “inactive” throughout. In addition, the outcome in assay [4] and in assay [5] was inactive.
In the case of `CC(C(=O)O)c1ccc(C(=O)c2ccccc2)s1` (configuration not stated), the Potency entry in assay [1], in assay [2], in assay [3], in [6], in [7] and in assay [8] was “inactive” in each case. In addition, the Potency entry in assay [9], in assay [10], in assay [11], in [19], in [12] and in assay [13] was “inactive” each time. Besides, the Potency result in assay [14] and in [16] was “inactive” each time. Moreover, the outcome in assay [4] and in [5] was inactive.
With `Oc1cc2ccccc2cc1O`, the Potency entry in assay [1], in assay [2], in assay [3], in [6], in assay [7] and in assay [8] was “inactive” throughout. Further, the Potency entry in assay [9], in assay [17], in assay [18], in [11], in assay [19] and in assay [12] was “inactive” throughout. Further, the Potency result in [15], in [20], in assay [13], in [14] and in [16] was “inactive” in each case. Also, the result in [4] and in assay [5] was inactive.
Take `c1cc(N(CC2CO2)CC2CO2)ccc1Cc1ccc(N(CC2CO2)CC2CO2)cc1` (configuration not stated): the Potency in assay [1] was 43.3 µM (active); in assay [2] it was 21.7 µM (active). For the same compound, the Potency entry in assay [3], in [6], in [7], in [8], in assay [9] and in assay [10] was “inactive” throughout. Besides, the Potency entry in assay [11], in [13], in assay [14] and in assay [16] was “inactive” throughout. The result in assay [4] and in [5] was inactive.

The values above are taken from PubChem BioAssay (Tox21).
